From PubChem
The list is not random: actives were taken first. Their share in the collection is about 28%.
CD11b adhes enh – enhancers of CD11b/CD18 adhesion to fibrinogen, primary screen, K562 cells, luminescence; Integrin beta-2 (Homo sapiens) + Integrin alpha-M (Homo sapiens), P05107+P11215; ATPlite luminescence; activation, % at 10 µM; hit rate 0.07% among 93,000;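 active means 10 µM primary screen giving 50% or more activity, confirmed by 40% or more on retest at that dose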
CYP2C9 inhib – blockers of cytochrome P450 2C9 activity – biochemical, luminescence, ADME assay, primary screen; hit rate 20% among 96,000; P11712; inhibition, % at 5 µM; AID 777, 2007; CYP2C9 Supersomes, luciferin-H conversion;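 active means blocking of liver enzyme CYP2C9 beyond about 50% at 5 µM, limit read from the data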
Target sequence (P11712 whole entry, looked up): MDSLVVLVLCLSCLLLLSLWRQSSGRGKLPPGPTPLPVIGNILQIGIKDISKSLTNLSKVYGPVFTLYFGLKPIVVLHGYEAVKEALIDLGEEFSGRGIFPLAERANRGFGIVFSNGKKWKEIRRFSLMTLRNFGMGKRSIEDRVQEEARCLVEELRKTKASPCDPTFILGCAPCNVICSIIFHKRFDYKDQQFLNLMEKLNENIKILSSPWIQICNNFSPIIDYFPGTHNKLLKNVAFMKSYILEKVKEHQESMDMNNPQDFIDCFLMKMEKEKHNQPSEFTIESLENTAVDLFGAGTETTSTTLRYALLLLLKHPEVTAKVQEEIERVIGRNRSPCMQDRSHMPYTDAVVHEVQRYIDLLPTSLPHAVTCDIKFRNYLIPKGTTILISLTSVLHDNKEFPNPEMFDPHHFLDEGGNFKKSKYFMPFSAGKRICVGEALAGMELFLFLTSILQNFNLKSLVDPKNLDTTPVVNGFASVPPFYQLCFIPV
CYP2C9 act – human CYP2C9 activators, primary screen, biochemical, luminescence; activation factor at 5 µM; AID 1024, 2008; Cytochrome P450 2C9 (Homo sapiens), P11712; recombinant CYP2C9, luciferin-H conversion; stronger effect = higher value; factor 1 = untreated enzyme, 0 = blocked; hit rate 1.4% among 96,000;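 active means activation factor of 2 or more for CYP2C9 at a 5 µM dose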
CYP2C19 inh – blockers of cytochrome P450 2C19 activity – biochemical, luminescence, ADME assay, primary screen | P33261 | CYP2C19 Supersomes, luciferin-H EGE luminescence, 30 min | inhibition, % at 5 µM | hit rate 21% among 96,000;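 active means CYP2C19 inhibition above a set limit at 5 µM in the primary screen, cut at about 50% in these data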
Mac1 fbg inh – inhibitors of CD11b/CD18 adhesion to fibrinogen, primary screen, K562 cells, luminescence | inhibition, % at 10 µM | hit rate 0.54% among 93,000 | ATPlite luminescence; Mn2+ added to activate the integrin;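 active means primary inhibition of 50% or more at 10 µM, then 40% or more on retest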
CYP2C19 act – human CYP2C19 activators, primary screen, biochemical, luminescence | Cytochrome P450 2C19 (Homo sapiens), P33261 | recombinant CYP2C19, luciferin-H EGE luminescence; stronger effect = higher value; 0 = fully inhibited enzyme, 1 = untreated enzyme | activation factor at 5 µM | 96,000 tested, under 10 active | AID 1025, 2008;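 active means activation factor of at least 2 at 5 µM in the primary screen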
Large screens that a line does not name were inactive.

Cc1ccccc1OCc1nnc(SCc2cc(=O)[nH]c3ccccc23)o1	none
COCCn1nnnc1C(c1cccc(C(F)(F)F)c1)N1CCN(Cc2ccccc2)CC1 (stereo not drawn)	none
CC(=O)OCN(C#N)c1nc(N(C)C)nc(N(C)C)n1	none
C=CCc1cc(C=O)cc(OC)c1OCc1c(Cl)cccc1Cl	none (no result: CD11b adhes enh, Mac1 fbg inh)
COc1ccc(Cc2nnc(SCC(=O)NCC3CCCO3)o2)cc1 (stereo not drawn)	none
O=C(O)CCCC(=O)Nc1ccc(C(=O)NCc2cccnc2)cc1	none
CN(C)c1nc(N)nc(CSc2ncc(Cl)cc2Cl)n1	CYP2C19 inh 64.3
Cc1cc(C)c(S(=O)(=O)Nc2ccccc2-c2ccccc2)c(C)c1	none (no result: CYP2C9 inhib, CYP2C9 act, CYP2C19 inh, CYP2C19 act)
COc1ccc(N(C(=O)c2ccco2)S(=O)(=O)c2cccs2)cc1	CYP2C9 inhib 50.4
CC(C)NC(=O)C(C)n1cccc1C(=O)c1ccccc1 (stereo not drawn)	CYP2C9 inhib 54.8 (no result: CD11b adhes enh, Mac1 fbg inh)
Cc1cc2oc(C(=O)NCc3ccncc3)c(C)c2cc1C	CYP2C9 inhib 97, CYP2C19 inh 98
CC(C)CCNC(=O)COc1ccc2c(c1)C(=O)CC(C)(C)O2	CYP2C9 inhib 80, CYP2C19 inh 74
CCOC(=O)c1c(NCc2ccc3c(c2)OCO3)c2ccccc2[nH]c1=O	CYP2C19 inh 73.5 (no result: CD11b adhes enh, Mac1 fbg inh)
CCN(CC)C(=O)CSc1nc2ncc(Cl)cc2[nH]1	CYP2C19 inh 52
O=C(O)C1Cc2ccccc2CN1C(=O)c1ccccc1 (stereo not drawn)	none
COc1ccc(OC)c(NC(=O)Cn2c(=O)n(CC(=O)NCc3ccco3)c(=O)c3ccccc32)c1	none
Cn1c(SCc2nc3ccccc3[nH]2)nnc1-c1cccs1	CYP2C19 inh 77.6
O=C(O)CSCC(=O)NCc1ccccc1	none
O=C(Nc1ccccc1Oc1ccccc1)c1cc([N+](=O)[O-])ccc1Cl	none (no result: CYP2C9 inhib, CYP2C9 act, CYP2C19 inh, CYP2C19 act)
CCn1c(COc2ccccc2C)nnc1SCC(=O)Nc1ccc2c(c1)OCCO2	none
COc1ccc(S(=O)(=O)NCCSc2ccccc2)cc1OC	CYP2C9 act 2.4, CYP2C19 inh 97
CCCCOC(=O)Nc1nc(CC(=O)OCC)cs1	CYP2C9 inhib 82.0, CYP2C19 inh 91.3
CCOc1ccc(CCNC(=O)C2CCN(c3nnc(-n4cccc4)s3)CC2)cc1OCC	CYP2C9 inhib 82
O=c1c2ccccc2nc(SCc2ccccc2Cl)n1Cc1ccccc1	none (no result: CYP2C9 inhib, CYP2C9 act, CYP2C19 inh, CYP2C19 act)
CC1(C)CC(=O)c2c(-c3cccnc3)n[nH]c2C1	none
CC(=O)N1CCN=C1SCc1ccc(Br)cc1	CYP2C9 inhib 62, CYP2C19 inh 54
Cc1cccc(-n2nnc(C(=O)NC3CCCc4ccccc43)c2N)c1 (stereo not drawn)	none (no result: CD11b adhes enh, Mac1 fbg inh)
CCc1ccc(C(=O)c2oc3nc(C)cc(C)c3c2N)cc1	none (no result: CYP2C9 inhib, CYP2C9 act, CYP2C19 inh, CYP2C19 act)
Cc1cnn(C(=O)c2ccccc2Br)c1	none
Cc1cc([N+](=O)[O-])ccc1NC(=S)NC(=O)Cc1ccccc1	none
CC1CCCN(C(=O)CSCC(=O)N=c2sc3ccccc3n2C)C1 (stereo not drawn)	CYP2C19 inh 99
O=C(O)c1cnn2c1NC(c1cccs1)CC2C(F)(F)F (stereo not drawn)	none
COc1ccccc1Cn1nnc2c(=O)[nH]c(C3CCN(C(=O)c4ccccc4Cl)CC3)nc21	CYP2C9 inhib 94.4, CYP2C19 inh 75.3
CSC(=O)CC(=O)NC(=O)c1ccccc1	none
CC(=O)c1cccc(NC(=O)c2cccc(S(=O)(=O)N(C)C)c2)c1	none
Cc1cc(C)nc(SCc2nnc(SCC(=O)Nc3nccs3)n2Cc2ccco2)n1	CYP2C9 inhib 63
CC(=O)COc1ccccc1OC(=O)c1ccco1	none
Cc1c(C(=O)OC(C)C)[nH]c2c1C(=O)CC(C)(C)C2	CYP2C9 inhib 76, CYP2C19 inh 75
CCCn1c(=O)c2ccccc2n2c(SCC(=O)c3ccccc3)nnc12	CYP2C9 inhib 55
CC(=O)N(C)c1ccc(OCC(O)COc2ccc(N(C)C(C)=O)cc2)cc1	none
CC(C)Oc1cccc(C(=O)NC(=S)N2CCN(c3ccc(C(F)(F)F)cc3[N+](=O)[O-])CC2)c1	CYP2C9 inhib 62
CCn1c(C)cc2c(c1=O)C(c1ccncc1)C(C#N)=C(N)O2 (stereo not drawn)	none
COc1cccc(OCCCCCCN2CCOCC2)c1	CYP2C19 inh 54
O=C(CN(Cc1ccccc1)C(=O)CCC(=O)Nc1ccccn1)NCc1ccco1	CYP2C19 inh 59
O=C(CSc1nnc(Cc2ccccc2)o1)Nc1ccc2c(c1)OCO2	CYP2C9 inhib 93.9, CYP2C19 inh 59.5
O=C(OCC(=O)N1CCCC1)c1ccccc1OCc1ccccc1	none
CC1CCCCN1S(=O)(=O)c1ccc2c(c1)CCN2C(=O)C1CCC1 (stereo not drawn)	none (no result: CD11b adhes enh, Mac1 fbg inh)
COc1ccc(S(=O)(=O)N2CCC[C@H]2C(=O)NC2=NCCS2)cc1	none (no result: CD11b adhes enh, Mac1 fbg inh)
O=c1c2ccccc2ncn1-c1ccc2c(c1)OCCO2	none
CCOC(=O)c1ccc(CSc2nnc(N)s2)cc1	CYP2C9 inhib 65, CYP2C19 inh 70
C/C(CC(C)C)=N\NC(=O)Nc1ccccc1	none (no result: CYP2C9 inhib, CYP2C9 act, CYP2C19 inh, CYP2C19 act)
Cc1ccc2c(c1)C(C)(C)[C@]1(C)NC(=O)CCN21	none
Cc1occc1-c1nnc(SCC(=O)Nc2ccccc2)n1Cc1ccccc1	CYP2C9 inhib 62
CCn1c2ccccc2c2cc(C3C(C#N)=C(C)NC(C)=C3C#N)ccc21	CYP2C9 inhib 95, CYP2C19 inh 100
Nn1c(SCC(=O)NCc2ccc3c(c2)OCO3)nnc1C1CC1	none
CCN(CCCNC(=O)Cn1ncc2c(=O)oc3ccccc3c21)c1cccc(C)c1	CYP2C9 inhib 70, CYP2C19 inh 64
COc1ccc2c(=O)c(-c3ccccc3)c(C)oc2c1	none
Cc1cc(Cl)ccc1OCC(=O)NCCOc1nc(N2CCCCC2)nc(N2CCOCC2)n1	none
CCOC(=O)c1sc2nc(NC(=O)C3CC3)sc2c1C	CYP2C19 inh 53
CC(C)(C)c1ccc(OCCCC(=O)NC2=NCCS2)cc1	CYP2C19 inh 65
Cc1ccc(C)c(Cn2c(C(C)O)nc3ccccc32)c1 (stereo not drawn)	none
